The nature of assay [1]: qHTS assay to identify small molecule agonists of the vitamin D receptor (VDR) signaling pathway - cell viability counter screen (AID 743224). Further: series mostly up to about 63 µM; nearly all actives have a fitted effect of over 50% in size. The gist of the method:
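Compounds were pin-transferred onto VDR-bla cells plated 4 h earlier; following 16 h incubation at 37C, cell viability was quantified by CellTiter-Glo luminescence after 30 min at room temperature.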
(Quantitative high-throughput screening tests each substance at several concentrations.)

The nature of assay [2]: qHTS assay to identify small molecule antagonists of the vitamin D receptor (VDR) signaling pathway - cell viability counter screen (AID 743225). Further: nearly all actives have a fitted effect of over 50% in size. The procedure, abridged: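 VDR-bla HEK 293T cells, 4 h pre-incubation at 37C, then compound plus 1-alpha,25-dihydroxyvitamin D3 (3 nM final) for 16 h. After the beta-lactamase FRET read, CellTiter-Glo was added to the same wells; luminescence after 30 min at room temperature.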

Assay [3] in a line: qHTS assay to identify small molecule agonists of the NFkB signaling pathway - cell viability counter screen (AID 1159515; calls by dose curve; further: series mostly up to about 61 µM; nearly all actives have a fitted effect of over 55% in size). The procedure, abridged:
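Parallel cytotoxicity counter screen in ME-180 cells carrying an NFkB-response-element beta-lactamase reporter, 2,000 cells/well. Compound exposure lasted 5 hr at 37 C, 5% CO2. Cell viability was quantified by CellTiter-Glo luminescence.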

Assay [4] in a line: qHTS assay to identify small molecule agonists of the endoplasmic reticulum stress response signaling pathway (AID 1159516; active means well fitted activation curve with a large enough effect in the signal ratio in the repeat runs, not every such curve was filed as active; the % refers to the signal ratio). The gist of the method: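 Using a HeLa line with an ESRE-driven beta-lactamase gene, agonist activity was measured by FRET substrate fluorescence (460 and 530 nm emission) after cells were treated with compounds for 5 hr at 37 C and 5% CO2.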
A short description of assay [5]: qHTS assay to identify small molecule agonists of the endoplasmic reticulum stress response signaling pathway - cell viability counter screen (AID 1159517; calls by dose curve;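 further: HeLa cells carrying an ER stress response element beta-lactamase reporter; series mostly up to about 61 µM; nearly all actives have a fitted effect of over 50% in size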). The procedure, abridged: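 After overnight attachment, ESRE-bla HeLa cells were treated with Tox21 library compounds for 5 hr. CellTiter-Glo luminescence, read 30 min post-addition at room temperature, reported viability.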

In assay [6] the target is Nuclear receptor ROR-gamma (Homo sapiens) (UniProt P51449). Nature of the assay: qHTS assay to identify small molecule antagonists of the retinoid-related orphan receptor gamma (ROR-gamma) signaling pathway (AID 1159521; further: nearly all actives have a fitted effect of over 50% in size; further: potency means the concentration at half of the fitted maximal effect). The procedure, abridged: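 Tet-on RORγ CHO cells carrying a ROR response element–luciferase reporter were pretreated with compounds for 2 h, then induced with 1 uM (final) doxycycline hyclate for 16 h at 37 C. Antagonism was read as decreased ONE-Glo luminescence.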

The nature of assay [7]: qHTS assay to identify small molecule agonists of the AP-1 signaling pathway - cell viability counter screen (AID 1159525; calls by dose curve; further: nearly all actives have a fitted effect of over 55% in size; further: potency means the concentration at half of the fitted maximal effect). The gist of the method:
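Intracellular ATP by Cell Titer Glo luminescence (30 min, RT) in the same ME-180 AP-1-bla wells after the 5 h compound exposure at 37 °C. Normalised to tetra n-octyl ammonium bromide and DMSO controls.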

Assay [8] in a line: qHTS assay to identify small molecule agonists of the AP-1 signaling pathway (AID 1159526; calls by dose curve).
The target of assay [9] is Retinoic acid receptor RXR-alpha (Homo sapiens) (UniProt P19793). The assay can be described thus: qHTS assay to identify small molecule agonists of the RXR signaling pathway (AID 1159527; calls by dose curve; further: nearly all actives have a fitted effect of over 35% in size; further: potency means the concentration at half of the fitted maximal effect). The gist of the method: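 GeneBLAzer RXR-alpha-UAS-bla HEK 293T cells in medium with 2% charcoal-stripped FBS, pre-incubated 5 hr at 37 C, then exposed to compounds 16 hr. Beta-lactamase reporter read by FRET substrate, 2 hr room temperature, 460/530 nm emission.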
Retinoic acid receptor RXR-alpha (Homo sapiens), sequence (P19793 whole entry, looked up): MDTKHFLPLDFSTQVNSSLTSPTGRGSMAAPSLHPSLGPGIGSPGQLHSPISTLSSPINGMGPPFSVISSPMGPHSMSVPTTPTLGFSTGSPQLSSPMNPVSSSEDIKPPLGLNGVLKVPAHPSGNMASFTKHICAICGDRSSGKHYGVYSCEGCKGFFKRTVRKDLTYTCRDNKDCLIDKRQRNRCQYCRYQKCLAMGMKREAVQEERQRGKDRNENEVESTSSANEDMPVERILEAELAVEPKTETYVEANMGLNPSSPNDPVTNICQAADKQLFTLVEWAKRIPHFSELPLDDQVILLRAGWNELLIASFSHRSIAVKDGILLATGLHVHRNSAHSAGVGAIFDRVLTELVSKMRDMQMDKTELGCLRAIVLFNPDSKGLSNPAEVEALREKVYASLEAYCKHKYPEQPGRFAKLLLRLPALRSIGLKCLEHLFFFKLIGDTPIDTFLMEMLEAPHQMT

Assay [10] can be described thus: qHTS assay to identify small molecule agonists of the RXR signaling pathway - cell viability counter screen (AID 1159529). The procedure, abridged: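 RXR-alpha-UAS-bla HEK 293T cells in medium with 2% charcoal-stripped FBS were preincubated 5 hr, then exposed to compounds for 16 hr at 37 C. Viability was read as CellTiter-Glo luminescence after 30 min at room temperature.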

Assay [11] can be described thus: qHTS assay to identify small molecule antagonists of the retinoid acid receptor (RAR) signaling pathway - cell viability counter screen (AID 1159551). Further: nearly all actives have a fitted effect of over 35% in size. The procedure, abridged:
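ATP-based viability, C3RL4 cells, 6 h at 37 C with 1 uM final retinol co-added after compound; luminescence read 30 min post CellTiter-Glo, RT.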

A short description of assay [12]: qHTS assay to identify small molecule antagonists of the retinoic acid receptor (RAR) signaling pathway (AID 1159552; further: nearly all actives have a fitted effect of over 50% in size). The procedure, abridged: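 RARE-luc C3RL4 cells; cpds + 1 uM (final) retinol, 6 hr, 37 C/5% CO2; luciferase reagent, 30 min RT, luminescence readout. Inhibitors of retinol-driven signal scored.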
A short description of assay [13]: qHTS assay to identify small molecule agonists of the retinoic acid receptor (RAR) signaling pathway (AID 1159553). Further: potency means the concentration at half of the fitted maximal effect. The gist of the method:
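Quantitative high-throughput format: the Tox21 10K library was tested on C3RL4 RARE-luciferase cells for 6 hr at 37 C and 5% CO2, with luminescence measured after a 30 min room-temperature reagent step.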

A short description of assay [14]: qHTS assay to identify small molecule antagonists of the estrogen related receptor (ERR) signaling pathway from Tox21 library - cell viability counter screen (AID 1224834). Further: nearly all actives have a fitted effect of over 30% in size. Further: potency means the concentration at half of the fitted maximal effect. The procedure, abridged:
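Compounds in DMSO were pinned onto ERR cells that had been incubated for 6 h, and the plates were held at 37 C for 17.5 h. CellTiter-Fluor reagent was then added and fluorescence was measured after 30 min.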

The target in assay [15] is Luciferin 4-monooxygenase (Photinus pyralis) (UniProt P08659). The assay can be described thus: qHTS assay to identify small molecule inhibitors of firefly luciferase (AID 1224835). Further: nearly all actives have a fitted effect of over 25% in size. Further: potency means the concentration at half of the fitted maximal effect. The procedure, abridged: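 Inhibition of purified Photinus luciferase is measured by luminescence. Substrate levels (D-luciferin, ATP) sit at their KM values. Each compound is tested in a concentration series.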
Luciferin 4-monooxygenase (Photinus pyralis), sequence (P08659 whole entry, looked up): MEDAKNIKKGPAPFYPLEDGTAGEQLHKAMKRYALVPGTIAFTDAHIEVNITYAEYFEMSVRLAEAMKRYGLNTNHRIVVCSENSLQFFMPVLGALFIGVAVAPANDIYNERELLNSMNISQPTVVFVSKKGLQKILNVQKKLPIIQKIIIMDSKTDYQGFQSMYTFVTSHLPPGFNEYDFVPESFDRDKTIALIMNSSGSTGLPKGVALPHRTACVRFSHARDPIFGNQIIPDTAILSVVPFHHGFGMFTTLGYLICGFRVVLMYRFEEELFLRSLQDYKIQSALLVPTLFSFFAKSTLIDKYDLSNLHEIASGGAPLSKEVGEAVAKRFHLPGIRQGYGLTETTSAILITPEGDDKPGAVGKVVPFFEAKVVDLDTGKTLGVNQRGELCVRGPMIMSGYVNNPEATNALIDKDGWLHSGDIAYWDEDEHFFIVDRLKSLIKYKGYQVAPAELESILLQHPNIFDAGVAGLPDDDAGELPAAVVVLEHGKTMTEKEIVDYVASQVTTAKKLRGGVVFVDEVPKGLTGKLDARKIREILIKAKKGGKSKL

The nature of assay [16]: qHTS assay to identify small molecule antagonists of the retinoid-related orphan receptor gamma (ROR-gamma) signaling pathway - cell viability counter screen (AID 1159520). Further: nearly all actives have a fitted effect of over 50% in size. The procedure, abridged: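 Cytotoxicity was read from cellular ATP (CellTiter-Glo luminescence) after 16 hr at 37 C with 1 uM doxycycline induction. The inducer was added 2 hr after compound transfer to Tet-on ROR gamma CHO cells.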

Assay [17] can be described thus: qHTS assay to identify small molecule antagonists of the estrogen related receptor (ERR) signaling pathway (AID 1224819). The procedure, abridged:
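ERR reporter cell line (NTP) plated at 2,000 cells/well, settled 6 h at 37C/5% CO2, then exposed to LOPAC compounds for 18 h at 37C. One-Glo luciferase luminescence read after 30 min at room temperature.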

A short description of assay [18]: qHTS assay to identify small molecule agonists of the estrogen related receptor (ERR) signaling pathway (AID 1224820). The procedure, abridged:
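Luminescence readout (One-Glo, 30 min RT) from NTP-supplied ERR cell line exposed to compounds for 18 h at 37 C. Cells seeded 2,000 per well and pre-incubated 6 h before pin-tool compound transfer.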

The subject of assay [19] is estrogen-related receptor alpha (ERRalpha) with PGC-1alpha coactivator, human. Nature of the assay: qHTS assay to identify small molecule antagonists of the estrogen related receptor signaling pathway with the pleiotropic PPARgamma coactivator (PGC) (AID 1224821; calls by dose curve). The procedure, abridged: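 PGC/ERR reporter cells; 6 h pre-incubation 37 C/5% CO2; pin-tool compound in DMSO, 18 h 37 C; One-Glo added, 30 min RT; luminescence read. qHTS antagonist mode.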

Assay [20] is described as follows: qHTS assay to identify small molecule agonists of the estrogen related receptor signaling pathway with the pleiotropic PPARgamma coactivator (PGC) (AID 1224823). The procedure, abridged:
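Luminescence readout (One-Glo, 30 min RT) from PGC/ERR cell line treated 18 h at 37 C with pin-tool-delivered DMSO compound solutions; cells plated 6 h before dosing. Quantitative HTS format.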

Values joined by “and” are separate entries in the source; they are usually repeats but may differ in a detail not shown here. Identical values can stand only once. Inconclusive results are not listed. Some structures have more than one record in an assay (separate samples or runs), and their calls can disagree. Active and inactive are the calls of the source. Unless noted, the call rests on the fitted dose curve; in most records, active means well fitted curve in the direction sought with a large enough effect in the repeat runs; inconclusive means weak or mixed curves; inactive means no such curve, though single readings can be large; an effect the other way counts as inactive or inconclusive.

Take `CCCNC(C)C(=O)Nc1ccccc1C` (stereo unspecified): the Potency entry in assay [1], in [2], in assay [3], in assay [5], in assay [6] and in assay [7] was “inactive” each time. Also, the Potency result in assay [8], in assay [9], in [10], in assay [11], in assay [12] and in assay [13] was “inactive” each time. The Potency result in [14] and in assay [15] was “inactive” throughout. The call in [4] was inactive.

As to `CCCC(=O)c1ccccc1`, the Potency result in assay [2], in assay [3], in assay [5], in assay [16], in assay [6] and in [7] was “inactive” in each case. Besides, the Potency entry in [8], in assay [9], in [10], in [11], in assay [12] and in [13] was “inactive” in each case. The Potency result in [14] and in assay [15] was “inactive” throughout. For the same compound, the compound was called inactive in assay [4].

For `O=C(OCc1ccccc1)c1ccc(O)cc1`, the Potency entry in assay [1], in assay [2], in [3], in assay [5], in assay [16] and in assay [6] was “inactive” throughout. Moreover, the Potency result in assay [7], in [8], in [9], in assay [10], in assay [12] and in assay [14] was “inactive” throughout. In addition, the compound was classed as inactive in assay [4]. Besides, in [13], the Potency was 6.86 µM (active) and 11.9 µM (active).

Turning to `CC(C)(C)NCC(O)COc1ccccc1OCC1CCCO1` (stereo unspecified), the Potency entry in [1], in assay [2], in assay [3], in [5], in [16] and in [7] was “inactive” each time. The Potency result in assay [8], in assay [9], in [10], in assay [11], in assay [12] and in [13] was “inactive” in each case. Further, the Potency result in assay [14] and in assay [15] was “inactive” throughout. The result in assay [4] was inactive.

`Cc1scc2c1N(C(=O)CN1CCN(C)CC1)c1ccccc1NC2=O`: the Potency result in [1], in assay [2], in [3], in assay [5], in assay [16] and in assay [6] was “inactive” in each case. The Potency result in [7], in assay [8], in assay [9], in assay [10], in [12] and in assay [13] was “inactive” in each case. The Potency result in [14] is “inactive”. Also, in assay [4], the compound was classed as inactive.

For the compound `Nc1ccc(O)cc1`, the Potency result in assay [1], in [2], in [3], in assay [5], in assay [8] and in assay [9] was “inactive” each time. Further, the Potency entry in [10] and in assay [12] was “inactive” throughout. In assay [4], the call was inactive. Further, the Potency was 31.8 µM (active) and inactive in assay [6]; 32.1 µM (active) and inactive in assay [7]; 20.1 µM (active) in assay [13]; 31.8 µM (active) and inactive in assay [14]; 65.7 µM (active) and inactive in [15].

On to `CC(C)C(=O)c1c(C(C)C)nn2ccccc12`, for which the Potency entry in assay [1], in assay [2], in [3], in assay [5], in assay [16] and in assay [6] was “inactive” each time. The Potency entry in [7], in [8], in assay [10], in assay [12], in [13] and in assay [17] was “inactive” in each case. For the same compound, the Potency result in assay [19], in assay [14] and in [15] was “inactive” in each case. Further, the call in assay [4], in [18] and in assay [20] was inactive. For the same compound, in assay [9], the Potency is 23.9 µM (active).

(Values after PubChem BioAssay (Tox21).)
